Source: PubChem BioAssay (EPA / NIEHS)
Calls of active or inactive are those of the source. How the source made its calls: active means hit-call score of the fitted dose curve at least 0.9, where 1 is the maximum; inactive means score below 0.9.

Legend:
Settings in all cases: mRNA level, 48 h; actives raise or lower the signal
[1] = read-out: Cytochrome P450 7A1 (Homo sapiens) (UniProt P22680); test: LTEA_HepaRG_CYP7A1: Life Technologies and Expression Analysis (LTEA) Assay for Cytochrome P450 7A1 (CYP7A1) using HepaRG (AID 2283496)
Method in brief: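 HepaRG cells plated 48 h, then switched to serum-free induction medium and exposed in duplicate for 48 h to 8-point half-log series from 100 uM in 0.5% DMSO. CYP7A1 mRNA by qRT-PCR (TaqMan), normalized to ACTB/GAPDH/POLR2A; bidirectional fit versus DMSO.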

[2] = read-out: Glutathione S-Transferase (GSTA2), GSTA2 (gene 2939); test: LTEA_HepaRG_GSTA2: Life Technologies and Expression Analysis (LTEA) Assay for Glutathione S-Transferase (GSTA2) using HepaRG (AID 2283497)
Method in brief: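 Human HepaRG cells, plated 48 h, then exposed in serum-free induction medium for 48 h to eight half-log concentrations up to 100 uM in 0.5% DMSO, duplicate. GSTA2 mRNA by qRT-PCR, normalized to ACTB/GAPDH/POLR2A; bidirectional fit versus DMSO.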

[3] = read-out: Glutamate-cysteine ligase catalytic (GCLC), GCLC (gene 2729); test: LTEA_HepaRG_GCLC: Life Technologies and Expression Analysis (LTEA) Assay for Glutamate-cysteine ligase catalytic (GCLC) using HepaRG (AID 2283498)
Method in brief: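 Differentiated human HepaRG cells, plated 48 h then switched to serum-free induction medium, were exposed in duplicate for 48 h to 8 half-log concentrations topping at 100 uM in 0.5% DMSO. GCLC mRNA was quantified by qRT-PCR against ACTB, GAPDH and POLR2A.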

[4] = read-out: growth arrest and DNA damage 45 (GADD45G), GADD45G (gene 10912); test: LTEA_HepaRG_GADD45G: Life Technologies and Expression Analysis (LTEA) Assay for growth arrest and DNA damage 45 (GADD45G) using HepaRG (AID 2283499)
Method in brief: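 HepaRG, 48 h exposure, top 100 uM, half-log 8-point series, 0.5% DMSO vehicle, duplicates. Readout: GADD45G transcript by qRT-PCR (Fluidigm array), housekeeping-normalised (ACTB/GAPDH/POLR2A). Bidirectional curve fit vs DMSO baseline.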

[5] = read-out: Glutamate-cysteine ligase regulatory (GCLM), GCLM (gene 2730); test: LTEA_HepaRG_GCLM: Life Technologies and Expression Analysis (LTEA) Assay for Glutamate-cysteine ligase regulatory (GCLM) using HepaRG (AID 2283500)
Method in brief: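 Cells were plated, cultured 48 h, switched to serum-free induction medium, then dosed in duplicate for 48 h at eight half-log concentrations up to 100 uM. RNA was then profiled by qRT-PCR; gain or loss versus DMSO was fitted.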

[6] = read-out: Glutathione S-transferase M3 (GSTM3), GSTM3 (gene 2947); test: LTEA_HepaRG_GSTM3: Life Technologies and Expression Analysis (LTEA) Assay for Glutathione S-transferase M3 (GSTM3) using HepaRG (AID 2283501)
Method in brief: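 qRT-PCR read-out of GSTM3 transcript, normalized to three housekeeping genes, from human HepaRG cells after 48 h chemical exposure. Eight-point half-log series, top 100 uM, 0.5% DMSO vehicle; gain or loss fitted relative to DMSO baseline.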

[7] = read-out: Heat shock 70 kDa protein 1 (HSPA1A), gene 3303; test: LTEA_HepaRG_HSPA1A: Life Technologies and Expression Analysis (LTEA) Assay for Heat shock 70 kDa protein 1 (HSPA1A) using HepaRG (AID 2283502)
Method in brief: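 Readout is HSPA1A transcript level by microfluidic qRT-PCR, normalized to three housekeeping genes and analysed for gain or loss of signal relative to 0.5% DMSO. Human HepaRG cultures received test chemicals for 48 h at up to 100 uM.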

[8] = read-out: Hypoxia-inducible factor 1-alpha (Homo sapiens) (UniProt Q16665); test: LTEA_HepaRG_HIF1A: Life Technologies and Expression Analysis (LTEA) Assay for Hypoxia-inducible factor 1 (HIF1A) Trancription factor using HepaRG (AID 2283503)
Method in brief: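 Differentiated HepaRG cells in serum-free induction medium exposed 48 h, in duplicate, to 8-point half-log series from 100 uM in 0.5% DMSO. HIF1A mRNA measured by TaqMan qRT-PCR, normalized to ACTB/GAPDH/POLR2A, fitted bidirectionally versus DMSO.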

HGF (gene 3082) = test: LTEA_HepaRG_HGF: Life Technologies and Expression Analysis (LTEA) Assay for Hepatocyte Growth Facto (HGF) using HepaRG (AID 2283505)
Method in brief: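 HepaRG, 48 h dosing, 8-pt half-log series from 100 uM in 0.5% DMSO, duplicates. Readout: TaqMan qRT-PCR of HGF mRNA, housekeeping-normalized; bidirectional curve fit vs DMSO baseline.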

[9] = read-out: Intercellular Adhesion Molecule 1 (ICAM1), ICAM1 (gene 3383); test: LTEA_HepaRG_ICAM1: Life Technologies and Expression Analysis (LTEA) Assay for Intercellular Adhesion Molecule 1 (ICAM1) using HepaRG (AID 2283507)
Method in brief: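 HepaRG, 48 h exposure, 8-pt half-log series from 100 uM, 0.5% DMSO vehicle, duplicates. Readout: TaqMan qRT-PCR mRNA, housekeeping-normalized (ACTB/GAPDH/POLR2A). Bidirectional curve fit vs DMSO baseline.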

[10] = read-out: Insulin-like growth factor-binding protein 1 (IGFBP1), IGFBP1 (gene 3484); test: LTEA_HepaRG_IGFBP1: Life Technologies and Expression Analysis (LTEA) Assay for Insulin-like growth factor-binding protein 1 (IGFBP1) using HepaRG (AID 2283508)
Method in brief: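 qRT-PCR mRNA read-out (TaqMan, Fluidigm array), normalised to three housekeeping genes; HepaRG cells, 48 h exposure, 8-pt half-log series from 100 uM, 0.5% DMSO vehicle; bidirectional curve fit vs DMSO baseline.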

[11] = read-out: Interleukin 6 (IL6), IL6 (gene 3569); test: LTEA_HepaRG_IL6: Life Technologies and Expression Analysis (LTEA) Assay for Interleukin 6 (IL6) using HepaRG (AID 2283509)
Method in brief: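 Differentiated human HepaRG cells, plated 48 h then switched to serum-free induction medium, were exposed in duplicate for 48 h to eight half-log concentrations up to 100 uM in 0.5% DMSO. IL6 mRNA measured by qRT-PCR, normalized to ACTB/GAPDH/POLR2A.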

[12] = read-out: Interleukin 6 Receptor (IL6R), IL6R (gene 3570); test: LTEA_HepaRG_IL6R: Life Technologies and Expression Analysis (LTEA) Assay for Interleukin 6 Receptor (IL6R) using HepaRG (AID 2283510)
Method in brief: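 Readout is IL6R transcript level by TaqMan qRT-PCR, normalized to three housekeeping genes and fitted bidirectionally against 0.5% DMSO controls. Human HepaRG cells received chemicals for 48 h in serum-free induction medium, highest concentration 100 uM.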

[13] = read-out: Potassium channel subfamily K member 1 (KCNK1), KCNK1 (gene 3775); test: LTEA_HepaRG_KCNK1: Life Technologies and Expression Analysis (LTEA) Assay for Potassium channel subfamily K member 1 (KCNK1) using HepaRG (AID 2283511)
Method in brief: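 Differentiated human HepaRG cells in serum-free induction medium were exposed in duplicate for 48 h to 8 half-log concentrations up to 100 uM in 0.5% DMSO. KCNK1 mRNA was measured by TaqMan qRT-PCR, normalized to ACTB, GAPDH and POLR2A, and fitted bidirectionally versus DMSO.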

[14] = read-out: Keratin 19 (KRT19), KRT19 (gene 3880); test: LTEA_HepaRG_KRT19: Life Technologies and Expression Analysis (LTEA) Assay for Keratin 19 (KRT19) using HepaRG (AID 2283512)
Method in brief: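 HepaRG, 48 h chemical exposure, 8-pt half-log CRC from 100 uM, 0.5% DMSO vehicle, duplicates. Readout: TaqMan qRT-PCR of KRT19 mRNA, housekeeping-normalized (ACTB/GAPDH/POLR2A). Bidirectional fit vs DMSO baseline.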

[15] = read-out: JUN Transcription Factor, JUN (gene 3725); test: LTEA_HepaRG_JUN: Life Technologies and Expression Analysis (LTEA) Assay for JUN Transcription Factor using HepaRG (AID 2283513)
Method in brief: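 Cells plated 48 h, medium switched to serum-free induction medium, then dosed 48 h (100 uM top, half-log dilutions, 0.5% DMSO). RNA isolated; JUN measured by qRT-PCR against three housekeeping genes; gain or loss fitted relative to DMSO.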

[16] = read-out: Lipase C (LIPC), LIPC (gene 3990); test: LTEA_HepaRG_LIPC: Life Technologies and Expression Analysis (LTEA) Assay for Lipase C (LIPC) using HepaRG (AID 2283514)
Method in brief: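 Differentiated human HepaRG cells in serum-free induction medium were exposed in duplicate for 48 h to eight concentrations (top 100 uM, half-log steps, 0.5% DMSO). LIPC mRNA was quantified by TaqMan qRT-PCR, normalized to ACTB, GAPDH and POLR2A, with bidirectional fitting versus DMSO.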

[17] = read-out: Lipoprotein lipase (LPL), LPL (gene 4023); test: LTEA_HepaRG_LPL: Life Technologies and Expression Analysis (LTEA) Assay for Lipoprotein lipase (LPL) using HepaRG (AID 2283515)
Method in brief: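 Differentiated human HepaRG cells in serum-free induction medium were exposed in duplicate for 48 h to eight half-log concentrations (top 100 uM) in 0.5% DMSO. LPL mRNA was quantified by TaqMan qRT-PCR, normalized to ACTB, GAPDH and POLR2A.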

[18] = read-out: 3-Hydroxy-3-Methylglutaryl-CoA Synthase 2 (HMGCS2), HMGCS2 (gene 3158); test: LTEA_HepaRG_HMGCS2: Life Technologies and Expression Analysis (LTEA) Assay for 3-Hydroxy-3-Methylglutaryl-CoA Synthase 2 (HMGCS2) using HepaRG (AID 2283504)
Method in brief: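 qRT-PCR read-out of HMGCS2 transcript, normalised to three housekeeping genes, in HepaRG cells after 48 h chemical exposure. Eight-point curves from 100 uM, half-log dilutions, 0.5% DMSO vehicle; gain or loss fitted relative to DMSO baseline.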

[19] = read-out: Insulin Like Growth Factor 1 (IGF1), IGF1 (gene 3479); test: LTEA_HepaRG_IGF1: Life Technologies and Expression Analysis (LTEA) Assay for Insulin Like Growth Factor 1 (IGF1) using HepaRG (AID 2283506)
Method in brief: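 HepaRG, plated 48 h, then switched to serum-free induction media; test chemical 8-pt half-log from 100 uM (0.5% DMSO), duplicate, 48 h. Lysis in RLT, TaqMan qRT-PCR, norm. ACTB/GAPDH/POLR2A. Bidirectional fit vs DMSO.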

Measured: AC50

Hypoxia-inducible factor 1-alpha (Homo sapiens), sequence (Q16665 whole entry, looked up): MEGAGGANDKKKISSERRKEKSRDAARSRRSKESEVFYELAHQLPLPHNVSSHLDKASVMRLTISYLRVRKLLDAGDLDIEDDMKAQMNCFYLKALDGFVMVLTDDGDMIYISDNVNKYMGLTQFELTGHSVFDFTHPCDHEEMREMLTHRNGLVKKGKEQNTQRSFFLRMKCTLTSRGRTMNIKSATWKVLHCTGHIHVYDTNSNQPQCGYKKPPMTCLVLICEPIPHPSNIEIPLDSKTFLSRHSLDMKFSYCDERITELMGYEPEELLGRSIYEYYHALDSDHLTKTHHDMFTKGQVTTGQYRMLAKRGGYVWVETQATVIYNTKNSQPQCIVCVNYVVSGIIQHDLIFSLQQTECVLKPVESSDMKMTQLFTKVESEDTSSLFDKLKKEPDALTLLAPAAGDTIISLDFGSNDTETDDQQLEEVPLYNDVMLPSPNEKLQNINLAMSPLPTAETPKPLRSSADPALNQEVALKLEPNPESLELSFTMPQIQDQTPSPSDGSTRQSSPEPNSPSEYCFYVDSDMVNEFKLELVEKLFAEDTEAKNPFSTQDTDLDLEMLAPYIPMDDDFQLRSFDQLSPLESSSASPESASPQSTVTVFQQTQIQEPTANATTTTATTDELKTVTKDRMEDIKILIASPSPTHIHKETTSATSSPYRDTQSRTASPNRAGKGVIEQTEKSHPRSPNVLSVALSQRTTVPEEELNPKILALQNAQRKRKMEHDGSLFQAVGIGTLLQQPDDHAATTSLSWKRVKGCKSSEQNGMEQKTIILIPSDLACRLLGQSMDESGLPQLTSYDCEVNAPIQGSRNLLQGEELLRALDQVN

ClC1=C(Cl)[C@]2(Cl)[C@@H]3[C@H]4C[C@H]([C@@H]5O[C@H]45)[C@@H]3[C@@]1(Cl)C2(Cl)Cl
active: [1] 17.4 µM | [2] 32.6 µM | [9] 9.92 µM | [12] 9.92 µM | [16] 50 µM
not listed: [18] | [19]
inactive: all other assays above

CC#Cc1cc(C)nc(Nc2ccccc2)n1
inactive: [4] | [7] | [8] | [9] | [12] | [13] | [15]
active: [1] 13.8 µM | [3] 32.8 µM | [5] 50 µM | [6] 14.5 µM | [18] 32.5 µM | HGF (gene 3082) 50 µM | [10] 21.9 µM | [11] 23.6 µM | [14] 22.8 µM | [16] 15.3 µM | [17] 3.75 µM

CCC(C)c1cc([N+](=O)[O-])cc([N+](=O)[O-])c1O (centres undefined)
active: [1] 2.67 µM | [2] 2.72 µM | [3] 1.29 µM | [4] 4.96 µM | [5] 50 µM | [6] 4.16 µM | [7] 2.49 µM | [8] 18.5 µM | [18] 2.93 µM | HGF (gene 3082) 2.87 µM | [19] 1.24 µM | [10] 4.09 µM | [11] 4.95 µM | [13] 27.5 µM | [14] 2.53 µM | [17] 0.758 µM
inactive: [9] | [12] | [15]

O=C(O)C(F)(F)C(F)(F)C(F)(F)C(F)(F)C(F)(F)F
not listed: [7] | [16] | [18] | [19]
inactive: all other assays above

O=C(N[C@H]1CN2CCC1CC2)c1cc2ccoc2cn1
not listed: [7] | [16] | [18]
inactive: all other assays above

CN(C)CCO
not listed: [16] | [18] | [19]
inactive: all other assays above

CC(C)(O)C(=O)Nc1ccc([N+](=O)[O-])c(C(F)(F)F)c1
active: [18] 44.8 µM | HGF (gene 3082) 0.0291 µM | [19] 0.0443 µM | [9] 0.0402 µM | [10] 0.0432 µM | [13] 0.052 µM | [15] 0.0328 µM | [16] 0.0399 µM
not listed: [7]
inactive: all other assays above
